This is an account of results in ChEMBL document CHEMBL1157539, “Thousands of chemical starting points for antimalarial lead identification” (Nature, 2010).

In general, Inhibition refers to how much of the control response was suppressed. A high value points to a response far below the control.

The experiment deals with HepG2. Briefly: GSK_TCMDC: Percent inhibition of human HepG2 cell line. Test compounds present at 10uM. The class given is functional.
`CCN(CCCN1CCCCC1)c1cc(C)nc(Nc2ccc(C(F)(F)F)cc2)n1.O=C(O)C(F)(F)F` showed an Inhibition of 26%.
Then `CCCCSc1ccc2nc(-c3c[nH]c4ccc(C#N)cc34)cn2c1`, with 3%; and `O=S(=O)(Nc1cccc(CCN2CCC(N3CCCCC3)CC2)c1)c1cccc2ccccc12`, with 23%; and `CCOC(=O)c1c(C)n(-c2ccc(Cl)cc2)c2ccc(OC(=O)C=Cc3ccccc3)cc12`, with 3%.
The result for `O=C(c1cc(-c2ccccc2O)on1)N1CCN(C(c2ccccc2)c2ccccc2)CC1` reads 12%; that for `CCOC(=O)c1c(NC(=O)c2ccccc2)sc2c(O)c(CNC3CCCCC3)ccc12`, 6%.
Then `Cl.c1ccc(Oc2ccc(Nc3nncc4ccccc34)cc2)cc1`, with 20%; and `O=C(Nc1cccc(CN2CCN(Cc3ccc(O)cc3)CC2)c1)c1ccc(-c2ccccc2)cc1.O=C(O)C(F)(F)F`, with 40%; and `CCOc1ccc(C(C)NC(=O)Cc2ccccc2F)cc1OCC` (stereo not given), with 15%.
For the compound `CC(=O)c1ccc2cc(C(=O)NC3CCC(CCN4CCc5ccc(-c6noc(C)n6)cc5CC4)CC3)[nH]c2c1.Cl` (stereo not given), the Inhibition came to 28%.
The result for `Cc1cccc2nc(-c3ccc(-c4ccc(CN5CCN(c6ccc(C#N)cn6)CC5)cc4)s3)[nH]c12.O=C(O)C(F)(F)F` reads 10%; that for `O=c1cc(NCCC(CNCc2ccoc2)NCc2cc(Br)cc(Br)c2)[nH]c2ccccc12` (stereo not given), 0%; that for `CC(C)c1ccc(C(NC(=O)C2CCCCC2)c2ccc3cccnc3c2O)cc1` (stereo not given), 46%.
The result for `COc1ccc2nccc([C@@H](O)CN3CCC(NCCOc4ccccc4[N+](=O)[O-])CC3)c2c1.O=C(O)C(=O)O` reads 4%.
Then `Cc1ccccc1C1CCN(c2ccc(C(=O)Nc3ccccc3)cn2)CC1.O=C(O)C(F)(F)F`, with 53%; and `CC(C)CN(C)Cc1ccc(-c2ccc(-c3nc4ccccc4[nH]3)s2)cc1`, with 8%.
`N=C(N)NC(=O)Nc1cc(Cl)c(Cl)c(Cl)c1`: the Inhibition turned out to be 0%.
Then `CC(C)(C)NC(=O)c1ccc(Oc2ccc(OC(F)(F)F)cc2)c(NC(=O)C(C)(C)C)c1`, with 0%.
The result for `CN1CCc2cc(O)c(NS(=O)(=O)c3ccc(-c4ccc(Cl)cc4)cc3)cc2CC1.Cl` reads 7%.
Then `Cc1ccc(NC(=O)c2ccc3ncccc3c2)cc1OC1CCN(C(C)C)C1.O=C(O)C(F)(F)F` (stereo not given), with 12%; and `Nc1nccc(-c2ccc3c(-c4cccc(F)c4)cnc(N)c3c2)n1`, with 41%; and `COc1ccc(S(=O)(=O)N(CCCN2CCN(C)CC2)Cc2csc(-c3ccc(CNCc4ccccc4)cc3)n2)cc1.O=C(O)C(F)(F)F`, with 10%.
For the compound `O=C(Nc1cccc(-c2ccc(-c3nc4ccccc4[nH]3)cc2)c1)Nc1ccc(F)c(F)c1F`, the Inhibition is 45%.
Then `CCOC(=O)CCCOc1c(OC)cc(Cc2cnc(N)nc2N)cc1OC`, with 10%.
The result for `O=C(NCCCCN1CCN(c2cccc(Cl)c2Cl)CC1)c1ccc2c(c1)CCN(C1CCC1)CC2` reads 97%; that for `O=S1(=O)C=C(c2ccccc2)CC1`, 57%.
The result for `COc1cc(Nc2ccc3cc(S(=O)(=O)N4CCCCC4C)ccc3n2)cc(OC)c1OC` (stereo not given) reads 0%.
Regarding `COc1ccc2c(N/N=C/c3ccccc3[N+](=O)[O-])ccnc2c1`, the Inhibition stood at 98%.
The result for `CCc1cc(NC(=O)Nc2ccnc3ccccc23)ccc1OC.Cl` reads 0%.
Then `COc1ccc(-c2nc3cccnc3n2CC(=O)Nc2c(C)cc(C)cc2C)c(OC)c1`, with 77%; and `Cc1ccc(Nc2nc3cc(N(C)c4ccnc(Nc5cccc(CS(C)(=O)=O)c5)n4)ccc3o2)cc1.O=C(O)C(F)(F)F`, with 0%; and `CCCCCCCCCN(CCC)C(=O)[C@@H]1OC(C(=O)OC(c2ccccc2)c2ccccc2)=C[C@H](NC(=O)OC(C)(C)C)[C@H]1NC(C)=O`, with 0%.
The result for `O=C(O)C(F)(F)F.c1ccc(CCNCc2cccc(-c3ccc(CNc4ccc5ncccc5c4)cc3)c2)cc1` reads 43%; that for `N#Cc1ccc(CN2CCC(Oc3ccc(NC(=O)c4cccs4)cc3Cl)C2)cc1.O=C(O)C(F)(F)F` (stereo not given), 31%.
With `O=C(Nc1ccc2ccccc2c1)N1CCC(NCc2cccc([N+](=O)[O-])c2)CC1.O=C(O)C(F)(F)F`, the Inhibition is on record as 0%.
Take `COc1ccc(CCN(Cc2cccs2)C(=O)c2cc3sccc3n2C)cc1OC`: the Inhibition is given as 0%.
Then `Cc1ccc(Cn2cnc3cc(C(=O)Nc4ccc(-c5cccc(CN(C)C)c5)cc4)ccc3c2=O)o1`, with 22%; and `CC(NC(=O)c1cc(-c2ccccc2)nc2c1cnn2C(C)C)C1CC1` (stereo not given), with 35%.
Then `CCOC(=O)c1cn(CC)c2cc(N3CCCCC3)c(F)cc2c1=O`, with 0%.
The result for `Cl.N#Cc1cccc(-c2ccc(C(=O)Nc3ccc4c(c3)CCN(C3CCC3)CC4)cn2)c1` reads 26%.
